# Screens: PubChem, several laboratories
# SKN-1 block = inhibitors of C. elegans SKN-1. C. elegans VP596 Pgst-4::GFP/RFP ratio, acrylamide-induced, 24 h. actives 0.49% (n = 360,000). inhibition, % at 21.8 µM;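 active means interference check ratio from 0.5 to 1.5 plus GFP to RFP signal ratio inhibition reaching or exceeding a fixed threshold, cut at about 30% in these data, passing the limit was not always enough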
# Vif inh = inhibitors of HIV Vif | HEK293T cells, Vif self-association by quenched fluorescence, imaging, 24 h | inhibition, % at 7.49 µM | actives 0.35% (n = 340,000) | AID 602346; in the data active means inhibition above about 50%, passing the limit was not always enough; inconclusive means no clear call, values can overlap the other calls; inactive means below about 31%
# NR3A LBD binder = modulators (binders) of human NR3A ligand-binding domain. NR3A LBD differential scanning fluorimetry, Tm shift; 0% = protein alone, 100% = glycine-bound protein. AID 1259313. actives 2.5% (n = 340,000). Tm shift relative to glycine control, % at 25 µM;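 active means melting temperature shift of at least 10% of the positive control shift, at one fixed dose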
# esBAF inh = SWI/SNF esBAF complex inhibition; actives 2% (n = 350,000); mouse ES cells, Bmi1-luciferase knock-in reporter, 24 h; 100% = twice the neutral-well signal; reporter increase, % at 12.5 µM; in the data active means activation above about 40%; inconclusive means no clear call, values can overlap the other calls;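 further: 0% = median of the plate's neutral control wells and 100% = double that signal; a rise in the Bmi1 reporter signal indicates esBAF inhibition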
# NadD inh = inhibitors of Staphylococcus aureus NadD; purified NadD enzyme, colorimetric absorbance read-out; inhibition, % at 20 µM; actives 0.78% (n = 360,000); in the data active means inhibition above about 26%
# SMARCA2 act = activators of SMARCA2 function; activation, % at 9.1 µM; AID 652017; actives 1% (n = 370,000); MG213 cells, MMTV-luciferase reporter, dexamethasone, overnight; in the data active means activation above about 7.8%;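 further: 0% = vehicle wells and 100% = reference activator wells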
# * hit, by the source's call; ? = inconclusive; . = not tested or not shown; ! = not active in a repeat. Hits are enriched below; roughly 5.2% of the tested compounds scored in any of these assays.
SMILES,SKN-1 block,Vif inh,NR3A LBD binder,esBAF inh,NadD inh,SMARCA2 act
Cc1nc(-c2ccccn2)sc1C(=O)Nc1ccc(F)cc1,-6,-9,-6,25,1,3
COc1cccc2c(N/N=C/c3ccccc3)cc(C)nc12,6,-7,2,6,0,5
Cc1ccc(S(=O)(=O)NCC[C@@H]2CC[C@@H](NC(=O)Nc3ccccc3F)[C@@H](CO)O2)cc1,.,.,.,-2,.,.
Cc1ccc(NS(=O)(=O)c2ccc(NC(=O)c3cccc(NC(=O)C(C)C)c3)cc2)cc1,-6,-12,18*,20,6,-2
COc1ccc(C(=O)Cc2ccc(F)cc2)c(OC)c1,2,-17,0,76*,0,2
C/C(=N\Nc1ccc([N+](=O)[O-])cc1)c1ccc(N)cc1,14,-4,11*,-5,0,4
CN(Cc1c(C(=O)N/N=C/c2ccccc2)nnn1-c1nonc1N)c1ccccc1,7,-21,19*,1,11,1
COc1ccccc1/C=C/C=N/N1CCN(Cc2ccc(Cl)cc2)CC1,36*,-4,1,6,5,-4
CNC[C@H]1Oc2c(NC(=O)c3ccc(-c4nccs4)cc3)cccc2C(=O)N([C@H](C)CO)C[C@H]1C,.,.,.,3,.,.
CCOc1ccc2nc(NC(=O)c3ccco3)sc2c1,35*,-11,8,-36,4,1
O=C(CCCn1c(=S)[nH]c2cc3c(cc2c1=O)OCO3)N1CCN(c2ccccc2F)CC1,24,3,0,3,11,1
COc1ccccc1C(=O)Nc1nc2ccc(S(C)(=O)=O)cc2s1,13,-2,6,49*,0,-2
O=C(Nc1c(C(=O)O)[nH]c2ccccc12)c1cccc(C(F)(F)F)c1,1,3,3,.,-5,-3
C[C@H]1CN([C@@H](C)CO)C(=O)c2cc(-c3ccc(C#N)cc3)cnc2O[C@@H]1CN(C)C(=O)c1cccnc1,.,.,.,-7,.,.
O=C1c2ccccc2-n2c1nc1ccccc1c2=O,2,-5,0,45*,2,3
O=c1c(-c2ccco2)nc2ccccc2n1C(c1ccccn1)c1nc2ccccc2[nH]1 (stereo not given),11,.,.,.,.,-6
COc1cc(/C=C2\C(=O)ON=C2c2ccccc2)cc(Cl)c1O,14,0,-9,.,-5,-2
C=CCN1C(=O)S/C(=C\c2ccc(N3CCOCC3)cc2C)C1=O,13,8,3,73*,-1,2
Cc1ccc(NC(=O)c2sc(N)nc2C)cc1,-6,5,2,50*,-7,4
Cc1c(Cl)cccc1Nc1nc(N)nc(CSc2nc3ccccc3s2)n1,-10,-11,11*,.,7,-3
Cc1ccnc(NC(=O)CCC(=O)N(CC(=O)NCc2ccc(F)cc2)CC2CCCO2)c1 (stereo not given),-6,-2,0,-2,-5,-2
C[C@@H](NC(=O)C[C@@H]1C=C[C@@H](NC(=O)C2CCOCC2)[C@@H](CO)O1)c1ccccc1,.,.,.,0,.,.
Cc1cc(NC(=O)Cn2nnc(-c3ccccc3N)n2)no1,-19,-14,26*,.,-5,0
O=C(CSc1nc2ccccc2s1)Nc1ccc(Cl)c(C(=O)O)c1,5,-4,1,-1,3,-3
C[C@@H]1CN([C@H](C)CO)C(=O)c2cc(-c3cccnc3)cnc2O[C@@H]1CN(C)Cc1ccc(-c2ccccc2)cc1,.,.,.,-2,.,.
SMILES,SKN-1 block,Vif inh,NR3A LBD binder,esBAF inh,NadD inh,SMARCA2 act
CCCn1c(=O)c(C(=O)Nc2ncccc2O)c(O)c2ccccc21,4,58*,-4,-9,3,-2
CC=Cc1ccc2n(c1=O)C[C@H]1[C@H](CO)[C@@H](C(=O)N[C@H](C)c3ccccc3)[C@@H]2N1Cc1ccncc1 (mixture of isomers),.,.,.,-4,.,.
CCC(=O)N1C[C@@H](C)[C@@H](OC)CN(C)C(=O)c2ccc(NC(=O)c3ccccc3)cc2OC[C@@H]1C,.,.,.,0,.,.
CCOC(=O)c1c(N)sc2c(OCC)c(Br)ccc12,-2,-7,.,5,-6,-3
S=C(c1ccc(-c2cc(Cl)ccc2Cl)o1)N1CCCCC1,12,-5,0,.,0,2
COc1ccccc1NC(=O)Cc1csc(NC(=S)Nc2ccccc2)n1,-27,-11,11*,12,9,-3
Cc1cc(C(F)(F)F)n2nc(-c3cnn(C)c3C(F)(F)F)cc2n1,5,68*,2,5,7,5
N#C/C(=C\c1ccc(-c2cccc(Cl)c2)o1)C(=O)Nc1cccc2cccnc12,31,5,-1,-5,12,0
C[C@H]1CN([C@@H](C)CO)C(=O)c2cc(C3=CCCCC3)cnc2O[C@@H]1CN(C)C(=O)C1CCOCC1,.,.,.,8,.,.
Nc1nnc(SCc2ccc(F)cc2)s1,8,-6,2,-2,-6,-1
Cc1cc(C(=O)Nc2sc3c(c2C#N)CCC(C)C3)cs1 (stereo not given),10,1,2,52*,-3,4
NC(=S)NNc1ccnc2cc(Cl)ccc12,8,2,1,.,-3,0
CC(Oc1cccc(Cl)c1)C(=O)Nc1ccccc1N1CCCCC1 (stereo not given),15,-1,4,-5,14,-2
Cc1ccc(-c2ccc3c(c2)O[C@@H](CN(C)S(C)(=O)=O)[C@@H](C)CN([C@@H](C)CO)S3(=O)=O)cc1,.,.,.,1,.,.
CCOc1ccccc1/C=N/Nc1ccccc1[N+](=O)[O-],-4,33,5,54*,-2,1
Cc1cc(=O)[nH]c(SCC(=O)NCC2CCCO2)n1 (stereo not given),15,6,1,.,2,4
CCNC(=S)N(Cc1ccc(OC)cc1)C1CC(=O)N(c2ccc(OCC)cc2)C1=O (stereo not given),-2,-1,18*,3,-13,-2
CO[C@H]1CN(C)C(=O)c2cc(NC(=O)c3ccc(F)cc3)ccc2OC[C@@H](C)N(C(=O)c2ccc(F)cc2)C[C@@H]1C,.,.,.,7,.,.
O=C(CSc1ncccn1)N/N=C/c1ccc2c(c1)OCO2,-6,12,1,41*,0,1
Oc1ccc(Br)cc1/C=N/n1c(COc2ccccc2)n[nH]c1=S,3,11,10*,-4,15,6
O=C(CCN1CCCCCC1)Nc1ccccc1F,49*,-1,0,-7,-1,-1
O=S(=O)(c1ccc(Br)cc1Cl)N1CCN(CCO)CC1,3,11,1,-5,-5,-4
CCC1Oc2ccccc2N(CC(=O)NC2CCCCC2C)C1=O (stereo not given),2,-2,15*,1,0,3
O=C(Nc1ccc2nc(-c3ccco3)[nH]c2c1)c1cccs1,12,.,13*,29,-3,3
O=C(N/N=C\c1cn(-c2ccccc2)nc1-c1ccccc1)c1ccc(Br)o1,-17,-4,-2,30,11,3
O=C(Nc1ccccc1)Nc1ccc(S(=O)(=O)N2CCCCC2)cc1,1,-3,22*,15,1,-1
CCC(=O)Nc1cccc(C2=NOC3(C2)C[C@@H](C(N)=O)N(C(=O)COc2ccc(Cl)cc2)C3)c1 (stereo not given in full),12,-3,1,3,3,1
